# High-throughput results (PubChem BioAssay)
# Eya2 inh: qHTS Assay for Inhibitors of the Phosphatase Activity of Eya2; Protein phosphatase EYA2 (Homo sapiens), O00167; recombinant Eya2, OMFP fluorescence dephosphorylation (OMFP is methylfluorescein phosphate); Potency, µM (top dose mostly 76.9 µM), inactives show top-dose activity, negative = inhibition, most hits filed as inhibitors; 0.006% of 330,000 active; active means well fitted inhibition curve with a large enough effect; inconclusive means small, poorly fitted or top-dose-only effect, or effect the other way; further: potency means the concentration at half of the fitted maximal effect
# Target sequence (O00167 whole entry, looked up): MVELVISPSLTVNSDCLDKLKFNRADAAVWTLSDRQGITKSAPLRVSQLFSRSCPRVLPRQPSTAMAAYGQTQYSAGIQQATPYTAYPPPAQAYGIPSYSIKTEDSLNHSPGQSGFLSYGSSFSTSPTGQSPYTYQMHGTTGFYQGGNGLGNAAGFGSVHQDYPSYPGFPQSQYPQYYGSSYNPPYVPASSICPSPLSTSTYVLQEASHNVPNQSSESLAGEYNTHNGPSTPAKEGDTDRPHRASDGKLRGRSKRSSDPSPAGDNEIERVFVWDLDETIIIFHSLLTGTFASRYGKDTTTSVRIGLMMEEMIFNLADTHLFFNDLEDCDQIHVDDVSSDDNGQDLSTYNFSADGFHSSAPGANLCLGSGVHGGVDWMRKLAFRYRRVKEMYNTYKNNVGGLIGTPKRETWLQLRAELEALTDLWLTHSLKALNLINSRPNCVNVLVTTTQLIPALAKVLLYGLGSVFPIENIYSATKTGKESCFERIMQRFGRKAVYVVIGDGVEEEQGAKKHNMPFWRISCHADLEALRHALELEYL
#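 Eya2 protein (added as 0.2 uM solution) was preincubated with compound for 10 min at ambient temperature in 50 mM HEPES pH 7.5, 50 mM NaCl, 5 uM MgCl2, 0.05% BSA, 1 mM DTT. OMFP (added at 50 uM) then reacted 10 min; fluorescence read at 485/525 nm.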
# Six1-Eya2 blk: qHTS Assay for Inhibitors of the Six1/Eya2 Interaction; activity change, % (concentration not given with the values); AlphaScreen GST-Six1/His-Eya2 binding, biochemical; stronger effect = lower value; 0.56% of 360,000 active; Homeobox protein SIX1 (Homo sapiens) + Protein phosphatase EYA2 (Homo sapiens), …
#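 AlphaScreen luminescence read after one hour at 37 °C in darkness. Pin-transferred compounds met GST-Six1 and His-Eya2 protein (5X stock 250 nM/500 nM) plus glutathione donor and Ni-chelate acceptor beads (5X, 50 ug/mL).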
# PI4K2A block: qHTS for small molecular inhibitors of PI4K2A | purified PI4K2A, ADP-Glo luminescence, 1 h; stronger effect = lower value | activity change, negative = inhibition, % at 76.9 µM | 0.13% of 420,000 active; in the data active means activity change below about -50%; inconclusive means mostly about -30% to -49%;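 further: -100% = wells without enzyme as full effect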
#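 ADP-Glo luminescence measured ADP generated by PI4K2A enzyme (4 ug/mL before mixing) with 1.2 mM PI substrate (pre-mix) and 300 microM ATP (pre-mix). Tris pH7.5 buffer with MgCl2, Triton X-100; 1 h reaction at ambient temperature.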
# CtBP-E1A inh: qHTS Assay for Inhibitors of the CtBP/E1A Interaction. activity change, % (concentration not given with the values). 0.49% of 340,000 active. CtBP / adenovirus E1A interaction (AlphaScreen). AlphaScreen GST-E1A/His-CtBP binding, 1536-well; stronger effect = lower value
#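 In 5 uL wells, 23 nL compound meets equimolar GST-E1A and His-CtBP (5X stock 125 nM each) for 2 h, 37 °C. Beads (5X, 50 ug/mL) then 1 h, 37 °C, dark.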
# CCT modulator: High-Throughput Screening for Modulators of Cytosolic Chaperonin Activity. purified chaperonin ATPase assay, HTRF ADP detection, 30 min. 0.3% of 360,000 active. activity change, % (no concentration beside the values), hits read low. AID 651819, 2012; in the data active means activity change below about -30%
#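 We incubate TRiC, 40 or 20 nM final, with library compounds at 76 uM and 10 uM ATP for 30 min at 37 °C. ADP formed is detected with Transcreener HTRF reagents after 30 min at room temperature.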
# * = called active by the depositor; ? = inconclusive; · = not tested or not shown. Hits are enriched below; roughly 0.97% of the tested compounds scored in any of these assays. Unless noted, no stated cut-off is given here; in the data, active means activity change below about -65%; inconclusive means mostly about -30% to -63%; inactive means weaker than that. Unless noted, on the % scale 0 is the no-effect control and ±100 the full control effect.
SMILES,Eya2 inh,Six1-Eya2 blk,PI4K2A block,CtBP-E1A inh,CCT modulator
Cn1c(=N)c(S(=O)(=O)c2ccccc2)cc2c(=O)n3ccccc3nc21,6%,?,3,-70*,-2
Fc1cccc(F)c1/C=N/NC(=S)Nc1cccnc1,0%,-2,-2,-4,-2
O=C(N/N=C/c1c(O)ccc2ccccc12)c1cccnc1,9%,-67*,5,-92*,2
Cc1cc(C)nc(SCC(=O)c2ccc(F)cc2)n1,8%,-11,4,·,0
CCOC1(/N=C(\C)NS(=O)(=O)c2ccc(Cl)cc2)C(C)=CC(=O)C=C1C,-5%,19,-2,21,-71*
Cc1ccc(C=C2C(=O)c3ccccc3C2=O)s1,-17%,-2,-53*,4,1
O=S1(=O)N=C(N/N=C/c2ccccn2)c2ccccc21,-7%,-88*,-8,-81*,3
COCCCNC(=S)N/N=C/c1ccc(OC)cc1,10%,-1,-3,6,1
O=C1c2ccccc2C(=O)N1c1cccnc1,·,2,-3,1,-44*
O=C(Oc1ccc(C(=S)N2CCCCC2)cc1)c1ccccc1,0%,-26,-3,-22,1
CCOc1ccc(/C=C/c2nc(C#N)c(N3CCCCC3)o2)cc1,·,·,-2,·,·
c1c2c(cc3sc(N4CCOCC4)nc13)OCCO2,2%,0,-51*,4,-1
CCn1cc(C(=O)O)c(=O)c2cc(F)c(N3CCN(C(=O)Nc4ccccc4)CC3)cc21,17%,-7,-7,4,0
CCOC(=O)Cc1nnc(Nc2ccc(C)cc2)c2ccccc12,-5%,10,-75*,1,-1
CCOc1ccc(/C=N/NC(=O)C(O)c2ccccc2)c(O)c1 (configuration not stated),2%,?,-4,-85*,-6
COc1ccccc1CNC(=O)CCCCn1c(=O)c2ccccc2n(CC(=O)Nc2c(C)cc(C)cc2C)c1=O,·,·,2,·,·
O=C1Cc2ccccc2C(=O)N1,·,22,-56*,?,1
COC(=O)C(C)NC(=O)N1CCN(c2nnc(C)c3c(C)n(-c4ccc(Cl)cc4)nc23)CC1 (configuration not stated),·,·,3,·,·
CCCCN(CCCC)CCNC(=O)c1cn(CC)c2ccc(S(=O)(=O)N3CCCC3)cc2c1=O,-17%,0,-2,·,-82*
CCN(CC)C1CCN(C(=O)c2ccc3nc(Cc4ccc(OC)cc4)oc3c2)C1 (configuration not stated),-25%,-4,0,·,-68*
O=C(Nc1ccc(F)cc1F)C(Cc1ccccc1)N1Cc2ccccc2C1=O (configuration not stated),·,·,0,·,·
CSCCC(NC(=O)/C(=C/c1ccco1)NC(=O)c1ccco1)C(=O)O (configuration not stated),·,-19,-12,-22,-38*
Cc1ccc(S(=O)(=O)n2cc(C=O)c3ccccc32)cc1,2%,-14,-1,-18,-2
N#Cc1ccc(OCC(=O)OCC(=O)c2ccc[nH]2)cc1,10%,3,0,0,-1
Cc1nc2nncn2c(NCc2ccc(Cl)cc2)c1C,·,·,-8,·,·
SMILES,Eya2 inh,Six1-Eya2 blk,PI4K2A block,CtBP-E1A inh,CCT modulator
Cc1ccc2c(c1)C(N1CCCC1=O)CC(c1ccco1)N2 (configuration not stated),6%,7,-62*,-3,-2
CCOc1ccc2[nH]cc(C(=O)N3CCN(C4CCCCC4)CC3)c(=O)c2c1,·,1,-1,18,-57*
O=C(NCCn1cc(SCc2ccc(F)cc2)c2ccccc21)c1cccs1,·,·,-6,·,·
O=C(CSc1n[nH]c(=O)[nH]c1=O)N/N=C/c1ccccc1O,3%,-80*,1,-77*,1
COc1ccc(N(CC(=O)Nc2cccc(C)c2C)S(=O)(=O)c2c(C)n[nH]c2C)cc1,-11%,?,-4,-66*,-2
CCOCCCNc1nc2c(S(=O)(=O)c3ccc(CC)cc3)nnn2c2ccc(Cl)cc12,·,·,1,·,·
O=c1oc2c(O)c(O)cc3c(=O)oc4c(O)c(O)cc1c4c23,0%,-74*,-23,-13,-1
COc1ccc(OC)c(S(=O)(=O)n2nnc3ccccc32)c1,3%,?,4,2,3
Cc1nnc2sc(SCC(=O)Nc3nccs3)nn2c1=O,-1%,?,-3,-3,-2
Cc1cc(NC(=O)CSc2nc3ccccc3cc2C#N)no1,2%,-4,-1,1,-94*
Cc1nc(C2COc3ccccc3O2)sc1C(=O)O (configuration not stated),?,-1,-63*,8,1
CCOc1ccc(/C=C2\SC(=S)N(CCCC(=O)NCCCN3CCOCC3)C2=O)cc1,5%,-16,13,-3,-38*
N#Cc1c(N)nc(SCC(=O)C23CC4CC(CC(C4)C2)C3)c(C#N)c1-c1ccc(Cl)cc1,-1%,8,-9,6,-40*
COc1ccc(CC(=O)Nc2c(C(=O)N3CCN(c4ncccn4)CC3)oc3ccccc23)cc1,-9%,-2,-1,3,-68*
O=[N+]([O-])c1cc(Br)c(O)c(/C=N/Nc2nnnn2-c2cccc3ccccc23)c1,-3%,?,-6,-70*,-2
O=c1[nH]n(-c2ccccc2)c(=O)c2ccccc12,1%,8,4,1,-1
COc1ccc(-c2csc(NC(=O)CN3C(=O)C4CCCCC4C3=O)n2)cc1OC (configuration not stated),-5%,-18,0,-2,0
CCCc1nnc(SCC(=O)O)n1/N=C/c1ccc2c(c1)OCO2,14%,0,3,7,-63*
C=CCOc1cc(Cl)ccc1C(=O)NCCN(CC)CC,·,·,-1,·,·
Cc1cc(=O)[nH]c(N/N=C/c2c(O)n(-c3ccccc3)c(=O)c3ccccc23)n1,8%,-87*,-3,?,-1
O=C(CN(Cc1ccccc1)S(=O)(=O)c1ccc2c(c1)OCCO2)N/N=C/c1ccc(F)cc1,11%,-27,-1,2,-1
Cc1ccccc1CNC(=O)CN1CCCc2ccccc21,·,·,0,·,·
O=C(Nc1nc(-c2ccccn2)cs1)c1ccc([N+](=O)[O-])o1,6%,-73*,-9,-92*,-1
O=C(O)CCCNc1cc(N2CCN(C(=O)c3ccco3)CC2)c2noc3c2c1C(=O)c1ccccc1-3,-6%,?,?,?,0
O=C(NC1CC1)c1cccc(NC(=O)c2cc(S(=O)(=O)N3CCOCC3)ccc2Cl)c1,19%,6,1,-23,-32*
COc1cccc(CNC(=O)c2cc3c(C)nc4ccccc4c3o2)c1,13%,?,2,-66*,1
CCCCCCCCCCCCOCCO,·,·,1,·,·
